Screening results (PubChem)
PTHR1 agonist = agonists of human PTHR1 parathyroid hormone receptor; Potency, µM (top dose mostly 115 µM), without a hit: at the highest dose activation, most hits filed as activators; HEK293 GP2 PTHR1 cells, GloSensor cAMP luminescence, 1 h; 410,000 compounds, 0.075% hits; AID 743266; further: nearly all actives have a fitted effect of over 55% in size
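HEK-293-derived GP2 cells expressing PTHR1 and a GloSensor cAMP reporter, 3,000/well, plated overnight, given luciferin plus IBMX (each 0.5 mM as added) for 1 h at 37 °C, then compound for 1 h at 37 °C. Luminescence was read after 15 min at room temperature.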
12-LOX inh = inhibitors of human 12S-lipoxygenase ALOX12; purified 12hLO, xylenol orange hydroperoxide absorbance; Potency, µM (top dose mostly 108 µM), without a hit: top-dose activity change, negative = inhibition, usual class: inhibitors; 580,000 compounds, 1.1% hits; AID 1671190; further: on the % scale 0 is the no-effect control and ±100 the full control effect
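Purified human 12hLO (150 nM final) in 25 mM Hepes, 0.01% Triton X-100, pH 7.0 was preincubated 15 min at room temperature with compound. Then 40 uM arachidonic acid was added, 30 min. Hydroperoxide was read by Fe-XO absorbance ratio 573/405 nm.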
GRP78 ERSR act = ER stress response induction in glioma | U87-MG GRP78 promoter luciferase reporter, 16 h | Potency, µM, for inactives: top-dose activation, most hits filed as activators | 420,000 compounds, 0.02% hits; further: series mostly up to about 76 µM; % of control where 0% means no effect; nearly all actives have a fitted effect of over 35% in size
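ERSR induction read as luciferase luminescence (Bright-Glo, 10 min at room temperature) in stably transfected human U87-MG glioma cells exposed to compounds for 16 h, using GRP78 as sensor.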
GLP1R ag = agonists of human GLP-1 receptor | AID 624172 | Potency, µM (highest dose often 45.6 µM), inactives show top-dose activation, most hits filed as activators | HEK293 GLP-1R CRE-luciferase, luminescence, 4-6 h; cells express a hypersensitive GLP-1R form | 380,000 compounds, 0.007% hits | P43220; further: % of control where 0% means no effect
Target sequence (P43220 whole entry, looked up): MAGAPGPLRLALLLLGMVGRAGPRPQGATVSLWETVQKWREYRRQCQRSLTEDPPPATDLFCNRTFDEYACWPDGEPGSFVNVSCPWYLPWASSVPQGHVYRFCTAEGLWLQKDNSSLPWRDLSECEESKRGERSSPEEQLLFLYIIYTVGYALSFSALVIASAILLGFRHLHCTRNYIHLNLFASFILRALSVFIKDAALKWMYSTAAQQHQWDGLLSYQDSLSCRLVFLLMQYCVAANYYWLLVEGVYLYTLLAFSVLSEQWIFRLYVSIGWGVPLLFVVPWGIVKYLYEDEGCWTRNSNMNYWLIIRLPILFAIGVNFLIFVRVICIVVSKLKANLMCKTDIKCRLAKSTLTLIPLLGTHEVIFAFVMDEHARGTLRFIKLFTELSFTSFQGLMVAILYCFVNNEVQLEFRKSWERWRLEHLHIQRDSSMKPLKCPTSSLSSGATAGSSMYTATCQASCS
GLP1R inv ag = GLP-1 receptor (human) inverse agonism; P43220; AID 624417; 410,000 compounds, 1.6% hits; HEK293 GLP-1R CRE-luciferase, luminescence, 24 h; GLP-1R form is constitutively active; Potency, µM (doses to about 38.3 µM), for inactives: at the top dose activity change, negative = inhibition, usual class: inhibitors; further: on the % scale 0 is the no-effect control and ±100 the full control effect; nearly all actives have a fitted effect of over 55% in size
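Constitutively active GLP-1R drives a cAMP-responsive luciferase in stably transfected HEK293 cells; test compounds are added after overnight (12 h) attachment and left 24 hr, and signal loss in luminescence marks inhibition.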
GLS inhibitor = inhibitors of human glutaminase (GLS). 410,000 compounds, 0.21% hits. AID 624170. GLS enzymatic activity, qHTS titration. Potency, µM (series often up to 45.5 µM), for inactives: top-dose activity change, negative = inhibition, most hits filed as inhibitors. O94925; further: on the % scale 0 is the no-effect control and ±100 the full control effect
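Glutamate formation by hKGA was monitored fluorometrically using coupled glutamate oxidase, HRP and Amplex Red. Substrate was added as 1 mM L-glutamine solution; incubation was 30 min at RT after an initial read.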
Active calls of the source: *; i = inactive; ? = inconclusive; nt = not tested or not shown; [ ] = another dose, or the depositor's remark. In the library only some 2.3% were active in any assay of this set; here they are far more common. The call rests on the fitted dose curve; in most records, active means well fitted curve in the direction sought with a large enough effect; inconclusive means small, poorly fitted or top-dose-only effect, or another doubt; inactive means no such curve, though single readings can be large; an effect the other way counts as inactive or inconclusive. Potency means the concentration at half of the fitted maximal effect.

SMILES | PTHR1 agonist | 12-LOX inh | GRP78 ERSR act | GLP1R ag | GLP1R inv ag | GLS inhibitor
Cc1nc(-c2ccccc2)sc1C(=O)Nc1ccc2[nH]c(=O)[nH]c2c1 | nt | -53% | nt | nt | nt | nt
S=C1NC2=C(CCCC2=C2SCCCS2)C(c2ccccc2)N1 (configuration not stated) | i | 14µM* | -1% | 17% | ? | -36%
CC(C)CC(NC(N)=O)C(=O)NCc1ccc(C(F)(F)F)cc1 (configuration not stated) | nt | -4% | nt | nt | nt | nt
CCOc1ccc(-c2[nH]ncc2-c2ccccc2)c(O)c1 | -17% | ? | -4% | 5% | 10µM* | 10%
COc1ccc(CNC(=O)C[C@@H]2C[C@@H](C(C)C)[C@H](CNC(=O)c3ccc(C#N)cc3)C=C2C)cc1 | nt | -11% | nt | nt | nt | nt
O=C(c1ccccc1)c1ccc2n1CCC2C(=O)Nc1ccc(C(F)(F)F)cc1 (configuration not stated) | nt | -24% | nt | nt | nt | nt
COc1cccc(C(=O)COC(=O)C(CC(=O)c2ccccc2)Nc2ccc(F)cc2)c1 (configuration not stated) | nt | -23% | nt | nt | nt | nt
O=[N+]([O-])CC(c1ccc(F)cc1)c1c[nH]c2ccccc12 (configuration not stated) | -7% | -15% | -2% | 3% | 7.1µM* | -7%
O=C(c1cc(C2CC2)nc2ccccc12)N1CCN(Cc2ccccc2)CC1 | nt | 2% | nt | nt | nt | nt
CSc1ccc(/C=C(\C#N)C(=O)Nc2ccc(C)cc2)cc1 | nt | -18% | nt | nt | nt | nt
O=C(CNc1cccc(S(=O)(=O)N2CCCCCC2)c1)Nc1cccc([N+](=O)[O-])c1 | -36% | 370% | -3% | 2% | 7.1µM* | -2%
N#Cc1ccc(C(=O)N2CCC(n3cc(-c4nc(C5CC5)no4)nn3)C2)cc1 (configuration not stated) | nt | 1% | nt | nt | nt | nt
CC(=O)N1CCN(CC(O)COc2ccc(Br)cc2)CC1 (configuration not stated) | -9% | 0.35µM* | -3% | 4% | 1% | 0%
COc1ccc(S(=O)(=O)NC2CCCCC2)c2cccnc12 | nt | 28% | nt | nt | nt | nt
O=C(O)c1ccccc1-c1cc2ccccc2oc1=O | nt | 17% | nt | nt | nt | nt
CCC(CC)C(=O)Nc1nn2c(CC(C)C)nnc2s1 | nt | 16µM* | nt | nt | nt | nt
FC(F)(F)c1cc(Cl)c2nnc(SCc3cccc(Br)c3)n2c1 | nt | 25% | nt | nt | nt | nt
O=C(CC(c1ccccc1)c1ccccc1)NCC1CCCO1 (configuration not stated) | -3%[57.5 µM] | 0% | -2% | 4% | -9% | -10%
CC1=C(C(=O)OC(C)C)C(c2ccc(Cl)cc2)n2c(s/c(=C\c3ccc(OCC(=O)O)cc3)c2=O)=N1 (configuration not stated) | -70% | ? | -2% | -2% | -2% | 11µM*
Cn1cc(S(=O)(=O)c2ccccc2)c(=O)c2cc(F)c(N3CCN(c4ccccc4)CC3)cc21 | 6% | -18% | -2% | nt | 3% | 14%
C#CCn1c(S(=O)(=O)Cc2ccc(F)cc2)nc(-c2ccccc2)c1-c1ccccc1 | -12%[57.5 µM] | -4% | -2% | -3% | 5.6µM* | 0%
CCCCN(Cc1ccccc1)c1ccc(NS(=O)(=O)c2ccc(C(C)=O)cc2)cc1C(=O)O | nt | 4.5µM* | nt | nt | nt | nt
Cc1ccc(Cl)c(OCc2n[nH]c(=S)n2C)c1 | nt | 32µM* | nt | nt | nt | nt
N#Cc1c(F)cccc1N1CCN(Cc2ccc3c(c2)OCO3)CC1 | -7% | 5% | -1% | 15% | 11µM* | -14%
COc1ccc(NC2CC(=O)N(C(C)C)C2=O)cc1 (configuration not stated) | -12%[57.5 µM] | 4µM* | 4% | -1% | 6% | 6%
SMILES | PTHR1 agonist | 12-LOX inh | GRP78 ERSR act | GLP1R ag | GLP1R inv ag | GLS inhibitor
OC(COC(c1ccc(Cl)cc1)c1ccc(Cl)cc1)CN1CCc2ccccc2C1 (configuration not stated) | -19% | ? | -5% | 7% | 5µM* | 6%
COc1ccc(CN2C(=O)c3cccnc3C2=O)cc1S(=O)(=O)NCc1ccc(C)o1 | i | -5% | 0% | 5% | 8% | 12%
N#CCCN1CCN(CCC#N)c2ccccc21 | i | 28µM* | -1% | 8% | -16% | 34%
Cc1cccc(CNc2ccnc(-c3cccc(NS(C)(=O)=O)c3)n2)c1 | nt | ? | -3% | nt | nt | nt
CCN(Cc1ccc(OC)c(F)c1)C(=O)C1CCCO1 (configuration not stated) | i | ? | -4% | 6% | -11% | 0%
CN(C)c1ccc(C(=S)N2CCCCCC2)cc1 | -79% | 40µM* | 0% | 24% | 0% | 43%
CNc1ccc(Br)cc(C(=O)/C=C/c2ccc(OC)cc2)c1=O | -26% | 32µM* | -6% | 6% | 7% | 72%
Cc1cc(C)c2c(=O)n(CC(=O)Nc3cccc(F)c3)sc2n1 | i | ? | -17% | -5% | 7% | ?
CCc1nnc(NC(=O)C(NS(=O)(=O)c2ccc3c(c2)OCCO3)C(C)C)s1 (configuration not stated) | i | 35µM* | 3% | 4% | -28% | 0%
N#C/C(=C\c1ccc(OCc2ccc(C(=O)O)cc2)cc1)C(=O)N1CCOCC1 | -36% | -9% | -15% | -4% | 1µM* | -3%
COC(=O)c1ccc(C23CC4(C2)[C@H](CN(C)[C@@H]4c2ccccc2)C3c2ccc(C(F)(F)F)cc2)cc1 (some centres not stated) | -23% | -39% | -4% | -4% | 10µM* | 4%
COc1ccc(-c2ocnc2C(=O)Nc2ccc3c(c2)OCCO3)cc1 | nt | -1% | nt | nt | nt | nt
COc1ccc(CCC(=O)Nc2ccc(Cl)c(S(=O)(=O)N3CCCC3)c2)cc1 | -87% | -8% | -3% | -4% | 10µM* | 0%
Oc1ccc2ccccc2c1C=Nc1ccc(N2CCOCC2)cc1 | i | 10% | -11% | 8% | 0% | 28%
S=C(N/N=C1/CC2CC=CC12)NC1CCCCC1 (configuration not stated) | nt | 35µM* | nt | nt | nt | nt
CCOc1ccc(S(=O)(=O)N2CCC(C(=O)N3CCN(c4ccccc4F)CC3)CC2)cc1C | -19% | -58% | -1% | 2% | 5.6µM* | 13%
Cc1cc(C(=O)NC(=S)Nc2cccc(C(=O)O)c2C)ccc1[N+](=O)[O-] | i | 20µM* | -3% | -7% | 17% | 13%
COC(=O)c1cc(NC(=O)c2ccccc2OC(F)F)c(F)cc1F | nt | 5% | nt | nt | nt | nt
